Out of some 300,000 compounds screened, about 3,200 (1.1%) were called active. What follows is part of a selection rich in actives, with near analogues and random picks from the rest. Values without a mark were called inactive. No stated cut-off is given here; in the data, active means inhibition above about 75%; inconclusive means no clear call, values can overlap the other calls; inactive means below that; tested in HMLE shEcad cells.
assay: growth suppression of cancer stem-like cells – cell-based, luminescence, primary screen (AID 2717); settings: cancer stem cell-like cells viability, at 7.5 µM, active compounds read high

For Cc1ccc(P(=S)(c2ccc(C)o2)N2CCOCC2)o1, the inhibition was 76.5% (active).
With CCCCCCCCCCCCn1ccc(=N)cc1 the inhibition was 102% (active).
In the case of O=C1C2(Cl)C3(Cl)C4(Cl)C(Cl)(Cl)C5(Cl)C3(Cl)C1(Cl)C5(Cl)C24Cl (stereo not given), the inhibition is reported as 101% (active).
With CC(Cc1ccccc1)NCCC(c1ccccc1)c1ccccc1 (stereo not given) the inhibition was 86.3% (active).
In the case of O=C1NC(=O)N(CCc2ccc(F)cc2)C(=O)/C1=C/C=C/c1ccccc1, the inhibition is reported as 89.8% (active).
With C[C@]12CC[C@H](O)C[C@H]1CC[C@@H]1C2CC[C@]2(C)[C@@H](C3=CC(=O)OC3)[C@@H](O)C[C@]12O (stereo not given in full) the inhibition was 85% (active).

In order of rising inhibition:
1. C[C@]12CCC3C(CC[C@H]4C[C@@H](O)CC[C@]34C)C1CC[C@@H]2O (stereo not given in full)  -19.5%
2. Cc1ccc(-n2c(C)cc(/C=C3\C(=O)NC(=O)N(C)C3=O)c2C)cc1C  -18.6%
3. COC(=O)C1=C(c2ccc(Cl)c(C(F)(F)F)c2)C[C@@H]2CC[C@H]1N2C(=O)NC1CC1  -14.7%
4. CC(=O)NC(=O)NC(C)Cc1ccccc1 (stereo not given)  -9.41%
5. C[C@]12CCC3C(CC[C@H]4C[C@@H](O)CC[C@]34C)C1C[C@@H](O)[C@H]2O (stereo not given in full)  -9.01%
6. O=C(O)COc1ccccc1/C=C1\C(=O)NC(=O)N(CCC2=CCCCC2)C1=O  -7.06%
7. CC(Cc1cccs1)NCc1ccc(Cl)cc1 (stereo not given)  -5.86%
8. CC(Cc1ccccc1)NC=O (stereo not given)  -4.89%
9. O=C(O)C1CSC(c2cccnc2)N1 (stereo not given)  -4.58%
10. CCC(=O)c1ccc(OCC(=O)N2CCN(CC(=O)Nc3ccc(C)cc3)CC2)cc1  -4.41%
11. O=C1NC(=O)N(Cc2ccco2)C(=O)/C1=C\c1ccc(-c2ccc(F)cc2)o1  -3.26%
12. COc1ccc(-c2nn(CCC#N)cc2C(=O)O)cc1  1.09%
13. N=c1ccccn1Cc1ccccc1  1.97%
14. COC(=O)C1=C(c2c(C)noc2C)C[C@@H]2CC[C@H]1N2C(=O)NCc1ccc2c(c1)OCO2  2.81%
15. COC(=O)C1=C(c2ccccc2OCc2ccccc2)C[C@@H]2CC[C@H]1N2C(=O)NCc1ccc(OC)cc1  6.19%
16. N#Cc1ccc(Cn2cc(C(=O)c3ccco3)c3ccccc32)cc1  6.82%
17. COC(=O)C1=C(c2ccc(F)cc2OCc2ccccc2)C[C@@H]2CC[C@H]1N2C(=O)NCc1ccc2[nH]ccc2c1  9.97%
18. CCC1(C)CC(CCNCc2ccc(N(C)C)cc2)(c2ccc(F)cc2)CCO1 (stereo not given)  15%
19. COC(=O)C1=C(c2ccc(F)cc2OCc2ccccc2)C[C@@H]2CC[C@H]1N2C(=O)NCc1ccc(Cl)cc1  15.5%
20. C[C@]12CC[C@H](O)CC1=C([N+](=O)[O-])CC1C2CC[C@@]2(C)C1CC[C@@H]2O (stereo not given in full)  19.8%
21. Nc1ccc([N+](=O)[O-])cc1  22.2%
22. COC(=O)C1=C(c2cccc(OCc3ccccc3)c2)C[C@@H]2CC[C@H]1N2C(=O)NCc1ccc(Br)cc1  30%
23. COc1ccc(Br)cc1CNCCc1cccc(Cl)c1  35.5%
24. COC(=O)C1=C(c2ccc(-c3ccccc3)c(F)c2)C[C@@H]2CC[C@H]1N2C(=O)NCc1ccc(F)cc1  36.3%

— PubChem BioAssay AID2717 (Broad Institute, 2010)
